Screening data from PubChem BioAssay.
This is a sample that favours compounds with a hit; in the whole collection about 14% have one here.
FBPA Giardia inh = blocks Giardia fructose-bisphosphate aldolase activity. purified Giardia FBPA. AID 2451. Potency, µM (titrated, usually from 59.6 µM), hits mostly inhibitors. hit rate 0.71% among 290,000; note: nearly all actives have a fitted effect of over 55% in size
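40 nM FBPA preincubated 10 min at RT with compound (up to 57.5 uM final), then substrate plus GAPDH/TPI/NAD/arsenate coupling and diaphorase/resazurin added. Fluorescence read after 20 min at RT, 525/598 nm.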
Shiga inhibitor = inhibitors of Shiga toxin in Vero cells; Vero cells, Shiga toxin protein synthesis inhibition reporter; inhibition, % at 38.7 µM; hit rate 9.2% among 290,000; in the data active = inhibition mostly above about 28%, no sharp cut-off; inactive = mostly below about 43%
Cycloheximide cs = affects cycloheximide protein synthesis inhibition readout, counter-screen. cell reporter, cycloheximide protein synthesis inhibition counterscreen. hit rate 12% among 300,000. AID 2314. max response, %; in the data active = max response mostly above about 13%, no sharp cut-off; inactive = mostly below about 14%; note: read at 38.3 µM for the half of the compounds with a filed dose
LmPK inh = blocks Leishmania mexicana pyruvate kinase activity. Potency, µM (series often up to 57.5 µM), actives largely listed as inhibitors. AID 1721. Q27686. hit rate 0.37% among 290,000. purified LmPK, Kinase-Glo ATP luminescence, 1 h
Target sequence (Q27686 whole entry, looked up): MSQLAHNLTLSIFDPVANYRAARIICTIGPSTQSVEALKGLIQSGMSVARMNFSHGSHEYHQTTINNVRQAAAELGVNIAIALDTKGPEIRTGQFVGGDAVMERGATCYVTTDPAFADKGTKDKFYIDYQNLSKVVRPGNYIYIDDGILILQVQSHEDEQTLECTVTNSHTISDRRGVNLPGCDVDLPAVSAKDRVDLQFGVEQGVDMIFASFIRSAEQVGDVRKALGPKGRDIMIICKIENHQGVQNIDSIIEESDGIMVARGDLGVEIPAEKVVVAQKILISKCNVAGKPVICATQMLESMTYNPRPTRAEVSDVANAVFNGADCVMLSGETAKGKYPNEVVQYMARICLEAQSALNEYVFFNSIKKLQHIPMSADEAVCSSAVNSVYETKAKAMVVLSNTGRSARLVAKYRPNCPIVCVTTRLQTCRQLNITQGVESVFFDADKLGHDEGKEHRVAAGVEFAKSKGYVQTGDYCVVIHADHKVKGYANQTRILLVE
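Purified LmPK (0.1 nM) with 0.5 mM PEP and 0.1 mM ADP in imidazole buffer pH 7.2 with MgCl2/KCl, 1 h at room temperature. ATP formed was read by luciferase luminescence and normalized to no-enzyme and uninhibited controls.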
NS1 function inh = influenza NS1 inhibition; Potency, µM (doses to about 46.1 µM); hit rate 0.4% among 270,000; calls by dose curve; note: actives are rising curves; nearly all actives have a fitted effect of over 50% in size
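S. cerevisiae expressing influenza A NS1, grown in glucose, washed, then diluted 1:100 into pH 6.0 -URA galactose medium with 23 nl compound. Growth recovery read as OD600; NS1-free strain serves as control.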
A number is an active result; i = inactive; ? = inconclusive; nt = no result shown; [ ] = remark or other dose. Unless noted, calls come from the whole dose curve; as a rule, active = well fitted curve in the direction sought with a large enough effect; inconclusive = small, poorly fitted or top-dose-only effect, or another doubt; inactive = no such curve, though single readings can be large; an effect the other way counts as inactive or inconclusive.

SMILES	FBPA Giardia inh	Shiga inhibitor	Cycloheximide cs	LmPK inh	NS1 function inh
COc1ccc(/C=N/Nc2ccc([N+](=O)[O-])cc2)cc1O	i	80	26	i	i
Nc1nc(SCc2ccc(F)cc2)n[nH]1	i	nt	i	i	i
CCCCCC(=O)Nc1cc(N(C)C)nc2ccccc12	i	i	i	i	i
CCCCNC(=O)C(c1ccc(OCC(=O)OC)c(C(=O)OC)c1)N(Cc1ccccn1)C(=O)CCCCCN1C(=O)NC(c2ccc(-c3ccccc3)cc2)C(C(=O)OCc2ccccc2)=C1C (stereo unspecified)	i	nt	nt	nt	nt
C=CCSc1n[nH]c(-c2ccccc2)n1	i	51	30	i	i
CC1CCN(c2ccc(C(=O)Nc3ccc4c(c3)OCO4)cc2[N+](=O)[O-])CC1	i	i	i	i	i
COc1cccc(Cn2c(=O)c(-c3cccs3)nc3cncnc32)c1	i	nt	nt	nt	nt
COc1ccc(NCc2ccc([N+](=O)[O-])s2)c(OC)c1	?	34	25	i	i
COc1ccc(C2CC(c3ccc(OC)cc3O)=NN2C(=O)c2ccccc2)cc1 (stereo unspecified)	i	i	i	i	i
Nc1nc2c(nc(Br)n2C2OC(CO)C(O)C2O)c(=O)[nH]1 (stereo unspecified)	i	nt	nt	nt	nt
O=C(c1cc(-c2cccc(O)c2)on1)N1CCCCCC1	i	112.1	36.6	i	i
N=c1c2c3c(sc2nc2n1CCCCC2)CCCCC3	i	73.3	31.7	i	i
CO[C@H]1COC(=O)[C@@H](C)COC(=O)[C@@H](Cc2ccccc2)NC(=O)C/C=C\[C@H]1C	i[12.9 µM]	nt	nt	nt	nt
CCOC(=O)c1ccc(NC(=O)C2=C(C)Nc3nc(CCCO)nn3C2c2ccc(OC)cc2)cc1 (stereo unspecified)	i	66	44	i	i
Nc1nnc(N2CCc3ccccc32)s1	i	57	27	i	i
Cc1noc(NS(=O)(=O)c2ccc(N/C=C\C(=O)c3ccccc3)cc2)c1C	?	118	46	i	nt
Nc1c(C(=O)Nc2ccc(S(=O)(=O)N3CCCC3)cc2)sc2nc3cc4c(cc3cc12)CCC4	i	22	27	i	i
CCCc1ccc2oc(C(=O)N(Cc3ccncc3)CC3CCCO3)c(C)c2c1 (stereo unspecified)	nt	i	12	i	i
Cn1cnc2cc(NC(=O)c3ccc(Cl)cc3)ccc21	i	55	27	i	i
COC(=O)NC(c1ccc2ccccc2c1)C(C(C)=O)C(=O)OC (stereo unspecified)	i[12.9 µM]	nt	nt	nt	nt
Cc1sc(NC(=O)Cc2ccc3c(c2)OCO3)nc1-c1ccc2c(c1)CCN2C(=O)c1cccc(F)c1	i	i	i	i	?
Cc1ccc(CC(=O)O/N=C(\N)c2cccc([N+](=O)[O-])c2)cc1	i	i	15	i	i
COc1ccc(-c2csc(N(CCCN(C)C)C(=O)c3ccccc3C)n2)cc1	?	i	i	i	i
O=C1OCc2ccc(NC(=O)C3CCCCC3)cc21	i	i	i	i	i
COc1cc(/C=N/NS(=O)(=O)c2ccc3ccccc3c2)ccc1OCCN1CCOCC1	i	i	18	i	i
SMILES	FBPA Giardia inh	Shiga inhibitor	Cycloheximide cs	LmPK inh	NS1 function inh
COc1ccc(NC(=O)Nc2ccc(OC)cc2)cc1	i	67	22	i	i
S=C(NCCc1ccccn1)Nc1ccccc1	i	34	22	i	nt
O=c1c2ccccc2nc2sc3ccccc3n12	i	97	20	i	i
COc1ccc2nc(SCC(=O)Nc3ccc4c(c3)OCCO4)[nH]c2c1	i	79.8	56.6	i	?
Oc1ccccc1C1C=C(c2ccc3c(c2)OCO3)NC(c2cccc(Br)c2)N1 (stereo unspecified)	nt	93	28	nt	nt
COc1ccc(C(C)=O)cc1CC(=O)Nc1ccc2c(c1)CCC2	i	i	i	i	i
Cc1ccc(N2Cc3ccccc3C2=O)cc1	i	i	25	?	i
O=[N+]([O-])/C(C(Cl)=C(Cl)Cl)=C1\Nc2ccccc2O1	?	71	17	i	i
Fc1ccc(Nc2nc3ccccc3s2)cc1	i	120	40	i	nt
CC(=O)N1N=C(c2ccc(C)o2)CC1c1ccc(Br)cc1 (stereo unspecified)	i	87	43	i	i
Oc1ccc(-c2nc3ccccc3s2)c(O)c1	i	92	40	?	i
CCOc1ccc(C(=O)COC(=O)CC)cc1	i	42	23	i	i
CCCCC(C)(C)[C@H](O)/C=C/[C@H]1[C@H](O)CC(=O)[C@@H]1C/C=C\CCCC(=O)O	i	nt	nt	nt	nt
CC(C)(C)C1CCc2onc(C(=O)Nc3cccnc3)c2C1 (stereo unspecified)	i	i	i	i	i
Nc1nnc(N2CCCCCC2)s1	i	i	i	i	i
C/C(=N\NC(=O)C1CC1)c1ccc(OC(F)F)cc1	i	51.4	i	i	i
CCOc1ccc(NC(=O)c2cccs2)c([N+](=O)[O-])c1	i	120.4	87.4	i	?
O=C1N=C(N2CCOCC2)S/C1=C\c1cccs1	i	39	22	i	i
O=C(O)/C=C1\CCCc2ccccc2[C@H]1O	i	nt	nt	nt	nt
Cc1ccc(CNc2ccc3c(c2)OCO3)cc1	?	100	42	i	2.8µM
COc1ccc(-n2cnc3cc(C(=O)N4CCOCC4)ccc32)cc1	i	45	56	i	i
Cc1[nH]c2ccc(C(=O)N3CCN(c4ccc(F)cc4)CC3)cc2c1C	i	i	i	i	i
COc1ccc(NC(=O)CN2CCN(CC(=O)Nc3ccc(F)cc3F)CC2)cc1	i	30	24	i	i
COc1ccc2c(c1)CC/C(=C/c1ccco1)C2=O	i	120	56	?	i
O=C(COc1ccc(-n2ccnc2)cc1)Nc1cccc(Cl)c1	i	i	i	i	nt
SMILES	FBPA Giardia inh	Shiga inhibitor	Cycloheximide cs	LmPK inh	NS1 function inh
Nc1c(C(=O)Nc2ccc(S(=O)(=O)N3CCCC3)cc2)sc2nc3ccc(OC(F)(F)F)cc3cc12	i	i	i	i	i
Cc1cc(OCC(=O)N2CCC(C(=O)O)CC2)c2c(C)cc(=O)oc2c1	i	i	i	i	i
COc1ccc(-c2nc3ccccc3c(=O)[nH]2)cc1	i	55.7	43.3	i	i
CN(C)S(=O)(=O)N1CCN(CC(O)COc2ccc(-c3ccccc3)cc2)CC1 (stereo unspecified)	i	nt	i	i	i
CC1CN(C(=O)CCC(=O)NC2CCCCC2)c2ccccc2S1 (stereo unspecified)	i	i	i	i	i
COc1cc(OC)c2c(c1C(CCN1CCN(c3ccccc3)CC1)c1ccc(N(C)C)cc1)OC(=O)CC2c1ccc(N(C)C)cc1 (stereo unspecified)	i	i	i	nt	nt
COc1ccc(/C=N/NC(=O)c2nn(-c3ccccc3)c(=O)c3c(N)scc23)cc1	2.5µM	i	i	i	i
O=C(CSc1nnc(-c2ccccn2)o1)Nc1ccccc1Cl	i	71	33	i	i
COCCC(=O)NC12CC3CC(CC(C3)C1)C2	i	i	i	i	i
CC(=O)N[C@H]1CSSC[C@@H](C(=O)N2CCC[C@H]2C(=O)N2CCC[C@H]2C(=O)N[C@@H](CCCCN)C(=O)N[C@@H](CC(=O)O)C(N)=O)NC(=O)CNC(=O)[C@H](Cc2c[nH]c3ccccc23)NC(=O)[C@H](CCCNC(=N)N)NC(=O)[C@@H](Cc2ccc3ccccc3c2)NC(=O)[C@H](Cc2cnc[nH]2)NC(=O)[C@H](CCC(=O)O)NC1=O	i	i	i	nt	nt
Cc1ccc(C2=NC3(CCCC3)NC2=S)cc1	i	i	22	i	i
Cc1cc(NC(=O)c2ccc(S(=O)(=O)N(C)CC3CCCO3)cc2)no1 (stereo unspecified)	i	i	i	i	nt
COc1ccc(NC(=O)[C@H](C)NC(=O)[C@@H]2Cc3ccccc3CN2C(=O)OC(C)(C)C)cc1	i	i	i	i	i
